Compounds with a hit are over-represented: about 2.9% of the library has one in this group of screens.
proKLK7 act: proKLK7 zymogen activators, primary screen, biochemical, fluorescence intensity. activation, % at 7 µM. 370,000 tested, 0.9% active. purified proKLK7, EDANS-DABCYL substrate fluorescence; 100% is mature enzyme control, 0% vehicle. AID 652039, 2013. Kallikrein-7 (Homo sapiens), P49862;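 active = activation above the mean of all tested compounds plus 3 SD, computed per campaign excluding outliers beyond control limits, cut at about 13% in these data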
Target sequence (P49862 whole entry, looked up): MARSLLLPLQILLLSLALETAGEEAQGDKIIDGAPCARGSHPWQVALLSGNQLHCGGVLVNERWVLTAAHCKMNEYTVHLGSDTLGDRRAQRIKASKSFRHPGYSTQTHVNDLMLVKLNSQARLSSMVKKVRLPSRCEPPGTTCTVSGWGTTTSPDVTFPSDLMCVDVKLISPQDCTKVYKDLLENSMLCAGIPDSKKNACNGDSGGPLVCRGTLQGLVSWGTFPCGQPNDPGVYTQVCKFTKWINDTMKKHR
FAS TE block: FAS thioesterase domain inhibitors, primary screen, biochemical, fluorescence intensity, uHTS; 360,000 tested, 0.67% active; inhibition, % at 15 µM; recombinant FAS-TE, OMFH fluorogenic substrate, fluorescence endpoint; Fatty acid synthase (Homo sapiens), P49327;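 active = compounds whose normalised, plate-corrected inhibition of enzyme fluorescence in the single-dose primary screen is 50% or more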;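 also: 0% = DMSO with enzyme and 100% = substrate without enzyme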
GAA850 FXN act: FXN promoter activators, primary screen, cell-based, luciferase luminescence, HEK293 lucGAA850; HEK293 lucGAA850 FXN promoter luciferase reporter, 24 h; percent of 10 µM SAHA response; activation, % at 6 µM; 360,000 tested, 0.56% active;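 active = activation above the average of all compounds screened plus 3 SD, cutoff fixed separately per campaign, cut at about 7.5% in these data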;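 also: 0% = DMSO wells and 100% = 10 µM SAHA wells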
SMARCA2 act: SMARCA2 (BRM) function activators, primary screen, cell-based, luminescence, high throughput. activation, % at 9.1 µM. MG213 cells, MMTV-luciferase reporter, dexamethasone, overnight. 370,000 tested, 1% active; in the data active = activation above about 7.8%;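 also: 0% = vehicle wells and 100% = reference activator wells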
FAS-TE conf: FAS thioesterase domain inhibitors, confirmation, biochemical, fluorescence intensity, single concentration. shares compounds with FAS TE block. recombinant FAS-TE, OMFH fluorogenic substrate. inhibition, % at 15 µM. 2,300 tested, 45% active;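 active = compounds inhibiting the enzyme by at least 50% at 15 µM in any one of the replicates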;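 also: 0% = enzyme with DMSO only and 100% = wells lacking enzyme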
The depositor's hits bear a star; x = not tested or not shown.

SMILES | proKLK7 act | FAS TE block | GAA850 FXN act | SMARCA2 act | FAS-TE conf
CSc1cccc(NC(=O)C(=O)NCc2ccccc2)c1 | 0 | -4 | 1 | 1 | x
COc1cccc(C(=O)NNC(=O)c2ccccc2)c1 | 0 | -2 | 3 | 6 | x
CS(=O)(=O)N1N=C(c2ccccc2)CC1c1ccc2c(c1)OCO2 (stereo unspecified) | 0 | -62 | 5 | 3 | x
O=C(/C=C/c1cc([N+](=O)[O-])ccc1OC(F)F)NCc1ccc(Cl)cc1 | 0 | 80* | 1 | 0 | 88*
CC1CCc2c(C(=O)Oc3cccc(-n4cnnn4)c3)csc2C1 (stereo unspecified) | 0 | 85* | 3 | 0 | 56*
O=C(c1nn2c(C(F)(F)F)cc(-c3cccs3)nc2c1Br)N1CCCc2ccccc21 | -1 | 59* | 2 | 0 | 13
O=C(CN1C(=O)c2ccccc2C1=O)OCc1nc2ccsc2c(=O)[nH]1 | 0 | -8 | 0 | 0 | x
Cc1[nH]nc(Sc2ccccn2)c1[N+](=O)[O-] | 0 | -10 | 1 | 0 | x
CS(=O)(=O)c1cc([N+](=O)[O-])c(Sc2nc3ccccc3[nH]2)c([N+](=O)[O-])c1 | -1 | 51* | 0 | 0 | 32
COc1ccc(C(=O)N/C(=C\c2cn(S(=O)(=O)N(C)C)c3ccccc23)C(=O)NCCCN2CCOCC2)cc1 | 0 | 57* | 0 | -1 | 74*
Cc1nn(CCc2nn[nH]n2)c2nc(-c3ccc(Br)cc3)cc(C(F)(F)F)c12 | -2 | 8 | -2 | -2 | x
Cc1ccc(S(=O)(=O)N2C[C@H]3C(=O)C[C@@H]4C(=O)N(c5ccccc5)C(=O)[C@@H]4[C@@H]3C[C@@H]2c2ccccc2)cc1 | 0 | 75* | x | 3 | 39
CC(C)C(NC(=O)C12CC3CC(CC(C3)C1)C2)C(=O)N/N=C/C1=C(N2CCOCC2)C(=C\c2ccc([N+](=O)[O-])cc2)/CC1 (stereo unspecified) | 0 | 79* | -1 | -2 | 7
COc1ccc(-n2nc(C(=O)NCC(=O)N3CCN(c4cccc(Cl)c4)CC3)c3ccccc3c2=O)c(OC)c1 | 0 | 55* | 1 | -2 | 30
COc1ccc(CC(=O)Oc2ccc(C(C)(C)C)cc2)cc1S(=O)(=O)N1CCOCC1 | -1 | 60* | -1 | -1 | 15
COc1cc(C)nc(Oc2ccc(OCc3ccccc3)nn2)n1 | 1 | -5 | 1 | 1 | x
Cc1ccc(NC(=O)CSc2nnc(-c3cccnc3)n2Cc2ccco2)c(C)c1 | 0 | x | x | 0 | x
CC(C)(C)c1ccc(CSc2nnc(-c3ccccn3)n2Cc2ccco2)cc1 | 1 | 53* | 2 | -4 | 13
O=C(c1cccc(S(=O)(=O)N2CCCCC2)c1)N1CCCCC1 | 0 | -3 | -1 | 1 | x
Cc1ccc(-n2c(N)c(C#N)c(-c3ccc(Cl)cc3)c(C#N)c2=O)cc1 | -12 | -4 | 0 | 1 | x
COCC1CCCN(C(=O)c2ccc3oc(CCCc4ccccc4)nc3c2)C1 (stereo unspecified) | 0 | -4 | 3 | 0 | x
O=C(Cn1c(=O)c2c(ncn2Cc2ccccc2)n(Cc2ccccc2)c1=O)N1CCc2ccccc21 | 0 | 66* | 0 | -3 | 22
COc1cc(C(=O)NNC(=O)c2cccc(Cl)c2)ccc1OCC(=O)N1CCOCC1 | 0 | -9 | -1 | 0 | x
CN1CCN(C(=O)c2ccc(COc3ccc(Cl)cc3Cl)cc2)CC1 | 0 | 0 | 2 | -2 | x
COc1ccccc1/C=C/c1nc(C#N)c(N(C)C)o1 | -9 | 15 | 5 | 4 | x
SMILES | proKLK7 act | FAS TE block | GAA850 FXN act | SMARCA2 act | FAS-TE conf
COc1ccc(-c2cc(C(=O)Nc3sc4c(c3C#N)CCCC4)c3ccccc3n2)cc1OC | 0 | 52* | -2 | -1 | -1
O=C(Nc1ccc(C(=O)O)cc1)/C(=C\c1ccc([N+](=O)[O-])cc1)NC(=O)c1ccc(Br)cc1 | 0 | 82* | 0 | -3 | 91*
Cc1ccc(C(C(=O)NCc2ccccc2)N(Cc2cccs2)C(=O)c2ccc3c(c2)OCCO3)cc1 (stereo unspecified) | 0 | 51* | -6 | -2 | 32
O=C(COc1ncnc2c(Cl)cc(Cl)cc12)Nc1cc([N+](=O)[O-])ccc1Cl | 0 | 52* | 2 | -2 | 43
CC(=O)c1cc(C#N)c(SCC(=O)O)nc1C | 0 | -4 | -4 | -1 | x
O=C(CN(c1ccc(Cl)cc1)S(=O)(=O)c1ccccc1)N/N=C/c1ccco1 | 0 | 58* | -1 | -1 | 41*
O=C(Oc1ccc(N(Cc2cccs2)C2=NS(=O)(=O)c3ccccc32)cc1)c1ccccc1 | 0 | 60* | -2 | -2 | -8
CC(C)c1ccccc1-n1c(SCC(=O)N2CCc3ccccc3C2)nc2ccccc2c1=O | 0 | 60* | -2 | -4 | 23
CCCC(=O)NC1=C(Cl)C(=O)c2ccccc2C1=O | 2 | 53* | -6 | -4 | 56*
COc1ccc(Oc2c(C)oc3c(CN4CCOCC4)c(O)ccc3c2=O)cc1 | 7 | -5 | 3 | 0 | x
COc1ccc2nc(-c3ccccc3)cc(C(=O)OCC(=O)N3CCCCC3)c2c1 | -82 | 31 | 0 | -2 | x
COc1ccc2c(c1)c(CC(=O)Nc1ccccc1OC)c(C)n2C(=O)c1ccc(Cl)cc1 | -8 | 52* | 1 | -2 | 12
O=C(COC(=O)Cn1cnc2ccccc21)Nc1ccc(Br)cc1 | 1 | -6 | 0 | 1 | x
O=C(NNC(=S)Nc1ccc(Cl)cc1)c1ccccc1OC(F)F | 0 | -6 | -1 | -3 | x
CCn1cc(C(=O)NCc2ccco2)c(=O)c2cc(S(=O)(=O)N3CC(C)CC(C)C3)ccc21 (stereo unspecified) | 1 | 78* | 1 | -1 | 87*
CC(=O)NC(=S)Nc1sc2c(c1C#N)CCCCC2 | 0 | 57* | -1 | 5 | 59*
CCOC(=O)c1c(-c2ccccc2)csc1NC(=O)c1cc(S(=O)(=O)N2CCOCC2)ccc1C | -10 | 52* | 2 | 1 | 17
CCS(=O)(=O)N1Cc2ccccc2CC1C(=O)Nc1ccc(NC(C)=O)cc1 (stereo unspecified) | -1 | -1 | -1 | -1 | x
CCOC(=O)[C@]12Cc3c(cc(OC)c(OC)c3OC)[C@H]1N(CCC(=O)OC)C(=O)c1cc(OC)ccc12 | 0 | 19 | x | -5 | x
COc1ccc(C(=O)Nc2ccc(C3(C#N)CCCC3)cc2)cc1 | 0 | 3 | 0 | 0 | x

Source: PubChem BioAssay
